The text below walks through data of PubChem BioAssay.

Activity calls are given as the source filed them.

Test [1] is described as follows: small molecules captured by biotinylated probe aFSTL3 – biochemical, small-molecule microarray, fluorescence 635/667, stem cell growth factor project, primary screen (AID 1064).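 Note: measures binding of the biotinylated anti-FSTL3 antibody to printed compounds.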 The note with it: higher = more signal.
Test [2] is described as follows: binders from COS7 lysate, DM2A8 probe, primary screen, torsin A project, cell lysate, small-molecule microarray, fluorescence 635/667 (AID 1065). The note with it: higher = more signal, COS7 lysate expressing mutant human TOR1A.
Test [3] in a line: small molecules captured by biotinylated probe aFGF2 – biochemical, small-molecule microarray, fluorescence 635/667, stem cell growth factor project, primary screen (AID 1067).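 Note: measures binding of biotinylated aFGF2 protein to printed compounds on slides; z-score merges feature fluorescence and signal-to-noise across triplicate slides.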 The note with it: higher = more signal.
Test [4] can be described thus: small molecules captured by biotinylated probe aFGF10 – biochemical, small-molecule microarray, fluorescence 635/667, stem cell growth factor project, primary screen (AID 1071).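 Note: score merges 667 nm spot intensity and signal to noise from triplicate slides.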 The note with it: higher = more signal.
In test [5] the target is Neurogenic locus notch homolog protein 2 (Homo sapiens) (UniProt Q04721). In words: small molecules binding Notch2 protein – biochemical, small-molecule microarray, 635 nm fluorescence, stem cell growth factors, primary screen (AID 1073). The note with it: higher = more signal.
Test [6] deals with Pro-neuregulin-1, membrane-bound isoform (Homo sapiens) (UniProt Q02297). Nature of the test: small molecules binding neuregulin-1 protein – biochemical, small-molecule microarray, fluorescence 635/667, psychiatric disease protein project, primary screen (AID 1075).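 Note: score combines 667 nm spot fluorescence with signal to noise.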 The note with it: NRG1 binding, 635 nm fluorescence, higher = more signal.
The subject of test [7] is Neuregulin-1 EGF-like domain. In words: small molecules binding NRG1 EGF domain – biochemical, small-molecule microarray, 635 nm fluorescence, primary screen (AID 1081).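 Note: binding of the protein to compounds printed on small-molecule microarray slides.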 As to conditions: higher = more signal.
A short description of test [8]: FRG1 expression reporter modulators in myotubes – cell-based, C2C12 myotubes, firefly/Renilla luciferase, luminescence, FRG1 inhibition for FSHD, primary screen (AID 1084). As to conditions: FRG1 promoter luciferase, higher = more signal, called active from +8 up or from −8 down.
Test [9] in a line: small molecules captured by biotinylated probe aFST – biochemical, small-molecule microarray, fluorescence 635/667, stem cell growth factor project, primary screen (AID 1086).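 Note: score merges 667 nm fluorescence with signal-to-noise of each printed compound spot.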 As to conditions: higher = more signal.
Test [10] is described as follows: binders of probe aHhip on microarray, primary screen, stem cell growth factor project, biochemical, small-molecule microarray, fluorescence 635/667 (AID 1087).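 Note: score merges spot fluorescence at 667nm with spot signal to noise ratio.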 As to conditions: higher = more signal.

Chain of Neurogenic locus notch homolog protein 2 (Homo sapiens) (Q04721 whole entry, looked up, canonical isoform): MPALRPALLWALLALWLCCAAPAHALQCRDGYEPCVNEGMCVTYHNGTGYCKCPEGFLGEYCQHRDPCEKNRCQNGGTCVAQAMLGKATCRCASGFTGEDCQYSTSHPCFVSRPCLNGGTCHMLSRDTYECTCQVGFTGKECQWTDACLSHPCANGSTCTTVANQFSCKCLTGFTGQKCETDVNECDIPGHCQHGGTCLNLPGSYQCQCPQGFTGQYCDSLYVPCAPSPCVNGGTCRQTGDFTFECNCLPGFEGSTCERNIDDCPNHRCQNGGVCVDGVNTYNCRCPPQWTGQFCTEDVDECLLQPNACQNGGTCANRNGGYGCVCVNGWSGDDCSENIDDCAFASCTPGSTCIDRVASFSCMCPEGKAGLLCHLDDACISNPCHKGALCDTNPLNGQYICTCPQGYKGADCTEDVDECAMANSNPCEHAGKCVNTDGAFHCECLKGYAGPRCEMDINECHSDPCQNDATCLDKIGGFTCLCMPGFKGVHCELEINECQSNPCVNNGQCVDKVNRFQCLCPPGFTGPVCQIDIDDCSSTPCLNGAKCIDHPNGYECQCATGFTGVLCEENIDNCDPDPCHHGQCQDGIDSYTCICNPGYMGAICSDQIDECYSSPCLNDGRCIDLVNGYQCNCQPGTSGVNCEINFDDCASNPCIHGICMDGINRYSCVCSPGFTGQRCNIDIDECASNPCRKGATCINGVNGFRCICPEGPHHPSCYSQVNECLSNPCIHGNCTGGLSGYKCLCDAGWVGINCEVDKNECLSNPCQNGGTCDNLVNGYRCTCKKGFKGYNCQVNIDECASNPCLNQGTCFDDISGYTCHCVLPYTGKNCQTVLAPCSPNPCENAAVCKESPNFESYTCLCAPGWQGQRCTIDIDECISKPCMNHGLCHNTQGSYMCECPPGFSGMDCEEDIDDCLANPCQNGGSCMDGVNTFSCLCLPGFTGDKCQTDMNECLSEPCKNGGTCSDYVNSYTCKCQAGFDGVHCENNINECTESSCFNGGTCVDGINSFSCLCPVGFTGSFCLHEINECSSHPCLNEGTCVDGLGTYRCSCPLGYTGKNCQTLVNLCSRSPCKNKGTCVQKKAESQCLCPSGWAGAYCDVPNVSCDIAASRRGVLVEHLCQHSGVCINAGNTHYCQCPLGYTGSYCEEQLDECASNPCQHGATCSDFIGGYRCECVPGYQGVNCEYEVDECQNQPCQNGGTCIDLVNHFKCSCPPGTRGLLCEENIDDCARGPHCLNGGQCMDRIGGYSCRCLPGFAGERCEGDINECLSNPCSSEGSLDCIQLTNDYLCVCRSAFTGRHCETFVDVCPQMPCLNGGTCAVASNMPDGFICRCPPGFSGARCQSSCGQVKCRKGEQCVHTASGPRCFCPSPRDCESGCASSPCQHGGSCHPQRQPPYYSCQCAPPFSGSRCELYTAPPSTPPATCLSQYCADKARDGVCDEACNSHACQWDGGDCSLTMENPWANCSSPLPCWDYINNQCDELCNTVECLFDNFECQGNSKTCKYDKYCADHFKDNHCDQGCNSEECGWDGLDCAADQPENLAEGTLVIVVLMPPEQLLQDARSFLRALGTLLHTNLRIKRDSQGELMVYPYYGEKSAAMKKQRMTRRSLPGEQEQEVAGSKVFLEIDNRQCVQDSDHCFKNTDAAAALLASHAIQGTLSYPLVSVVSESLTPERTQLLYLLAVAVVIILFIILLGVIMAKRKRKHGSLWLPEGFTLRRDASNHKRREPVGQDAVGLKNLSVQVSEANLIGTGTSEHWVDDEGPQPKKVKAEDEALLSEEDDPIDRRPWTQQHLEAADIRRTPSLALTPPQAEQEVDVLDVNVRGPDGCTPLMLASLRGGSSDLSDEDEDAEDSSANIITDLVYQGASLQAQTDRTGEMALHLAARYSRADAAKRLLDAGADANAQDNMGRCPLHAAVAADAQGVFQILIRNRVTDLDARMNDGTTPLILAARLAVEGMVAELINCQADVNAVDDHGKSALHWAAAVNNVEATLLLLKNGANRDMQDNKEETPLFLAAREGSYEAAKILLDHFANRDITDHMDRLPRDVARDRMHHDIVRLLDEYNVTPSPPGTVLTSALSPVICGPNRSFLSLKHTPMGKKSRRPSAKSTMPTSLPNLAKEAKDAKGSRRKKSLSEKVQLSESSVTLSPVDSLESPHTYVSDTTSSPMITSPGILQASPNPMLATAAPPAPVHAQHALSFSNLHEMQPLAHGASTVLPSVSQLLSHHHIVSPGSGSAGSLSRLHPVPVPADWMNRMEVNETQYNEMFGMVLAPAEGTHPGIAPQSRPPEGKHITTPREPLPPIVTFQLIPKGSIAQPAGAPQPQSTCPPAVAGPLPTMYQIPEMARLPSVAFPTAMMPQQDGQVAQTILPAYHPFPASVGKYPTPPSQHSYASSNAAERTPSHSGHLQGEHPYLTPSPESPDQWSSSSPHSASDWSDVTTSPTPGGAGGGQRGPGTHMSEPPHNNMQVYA
Chain of Pro-neuregulin-1, membrane-bound isoform (Homo sapiens) (Q02297 whole entry, looked up, the tested form may be a part, canonical isoform): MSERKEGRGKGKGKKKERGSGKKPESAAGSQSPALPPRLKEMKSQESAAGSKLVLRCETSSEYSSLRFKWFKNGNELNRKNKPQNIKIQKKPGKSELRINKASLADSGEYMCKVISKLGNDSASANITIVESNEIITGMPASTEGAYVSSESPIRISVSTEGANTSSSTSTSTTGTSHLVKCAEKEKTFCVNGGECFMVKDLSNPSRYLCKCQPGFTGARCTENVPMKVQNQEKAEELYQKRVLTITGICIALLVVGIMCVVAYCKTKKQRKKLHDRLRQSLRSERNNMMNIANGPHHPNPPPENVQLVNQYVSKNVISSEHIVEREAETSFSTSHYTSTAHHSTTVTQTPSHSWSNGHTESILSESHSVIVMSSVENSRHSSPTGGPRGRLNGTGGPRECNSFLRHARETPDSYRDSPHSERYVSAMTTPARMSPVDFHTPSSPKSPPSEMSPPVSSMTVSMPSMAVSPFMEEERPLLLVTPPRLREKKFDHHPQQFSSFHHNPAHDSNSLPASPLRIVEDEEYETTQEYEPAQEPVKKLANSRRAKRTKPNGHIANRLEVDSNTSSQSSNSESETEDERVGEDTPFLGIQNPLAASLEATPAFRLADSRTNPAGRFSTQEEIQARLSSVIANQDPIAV

Take `CCN(CC)c1ccc(N2CC=CC34O[C@@H]5/C=C\CCC(C)OC(=O)C5[C@H]3C(=O)N(CCO)[C@@H]4C2=O)cc1` (stereo not given in full): the composite z-score was 0.478 in test [1]; -0.476 in [2]; -0.103 in test [3]; -0.57 in test [4]; -0.331 in [5]; 1.57 in test [6]. Besides, the composite z-score in test [7] was 1.15; in test [9], -1.17; in [10], -0.134. In addition, the z-score in [8] is 1.16 (inactive).
Consider `O=C1NCC(=O)N2[C@@H]1C[C@@H](C(=O)O)[C@H]2c1ccc(O)cc1`, for which the composite z-score in test [1] was 0.257; in [2], 0.433; in [3] it was 0.0121; in [4] it was 0.593; in test [5] it was -0.218; in test [6] it was 1.81. The composite z-score in [7] was 1.39; in test [9], 0.0816; in [10], -0.0618. The z-score in [8] was 4.94 (inactive).
Regarding `CCOC(=O)C[C@H]1[C@H](OC(=O)c2ccc(-c3ccccc3)cc2)[C@@H](NC(=O)c2ccc3ccccc3c2)c2cc(OCCCO)ccc2N1C(=O)c1ccc2ccccc2n1`, the composite z-score was -0.0093 in [1]; 0.0135 in test [2]; -0.06 in test [3]; 0.398 in test [4]; 0.676 in test [5]; 0.706 in [6]. The composite z-score in test [7] came out at 0.15; in [9] it was 0.426; in test [10], 0.154. Further, the z-score in test [8] was 0.247 (inactive).
Consider `COC(=O)[C@@]1(Cc2ccccc2)[C@H]2c3cc(C(=O)N4CCCC4)[nH]c3C[C@H]2CN1C(=O)c1ccccc1`, for which the composite z-score in test [1] is 0.718; in test [2] it was 0.065; in test [3], 0.134; in test [4], -0.0267; in [5] it was 1.13; in test [6] it was 1.29. In addition, the composite z-score in test [7] was 0.664; in test [9] it was 0.623; in test [10], -0.133. Moreover, the z-score in test [8] is 0.535 (inactive).
Regarding `Cc1ccc(F)cc1S(=O)(=O)N[C@@H]1CCN(Cc2ccc(Oc3ccccc3)cc2)C1`, the composite z-score in test [1] is -0.191; in test [2], 0.45; in [3], -0.144; in test [4], -0.3; in test [5] it was -0.155; in [6] it was 0.0412. For the same compound, the results for the composite z-score in [7], in test [9] and in test [10] were -0.014, 0.0111 and -0.34, respectively. The z-score in [8] is -1.9 (inactive).
Regarding `CN1C2C=C(CCCO)C(C3C(=O)N(C(N)=O)C(=O)C32)C1c1cccs1` (stereo not given), the composite z-score was -0.153 in test [1]; 0.104 in test [2]; -0.116 in test [3]; -1.63 in test [4]; 0.127 in test [5]; -0.317 in [6]. Further, the composite z-score in [7] amounted to 0.165; in [9], 0.0118; in test [10], 0.303. The z-score in test [8] was -0.194 (inactive).
On to `COc1ccc([Si](C)(C)[C@@H]2[C@@H](CCO)O[C@]3(C(=O)N(Cc4cccc(N5C(=O)c6ccccc6Oc6ccccc65)c4)c4ccccc43)[C@H]2C)cc1`, for which the composite z-score in test [1] was 0.393; in test [2], 0.123; in [3], -0.134; in test [4], -0.173; in test [5], -0.571; in test [6], 0.536. The composite z-score was 0.602 in test [7], 0.0472 in [9] and -0.134 in test [10]. Besides, in [8], the z-score was 0.133 (inactive).
Consider `COc1cc2c(cc1OC)CN(C(=O)[C@@H]1[C@H]3C(=O)O[C@H](c4ccccc4)[C@H](c4ccccc4)N3[C@H](c3ccccc3OCCO)[C@@]13C(=O)Nc1ccc(C#CC4(O)CCCCCC4)cc13)CC2`, for which the composite z-score in test [1] is -0.0079; in [2], 0.955; in [3] it was -0.0573; in test [4], 0.201; in test [5] it was 0.463; in test [6], 0.935. Moreover, the results for the composite z-score in [7], in test [9] and in test [10] were 1.2, -0.0613 and -0.123, respectively. Moreover, the z-score in test [8] was -0.066 (inactive).
Consider `COCCOC(=O)N1C(=O)[C@@]2(c3cc(C#Cc4ccc(OC)cc4)ccc31)[C@H](C(=O)NC[C@H](O)c1ccccc1)[C@H]1C(=O)O[C@H](c3ccccc3)[C@H](c3ccccc3)N1[C@@H]2c1ccc(O)cc1`, for which the composite z-score in test [1] is -0.179; in test [2], 0.504; in test [3] it was 0.0086; in test [4], 0.589; in [5], 1.37; in [6], 0.566. Also, the composite z-score in test [7] came to 1.23; in test [9], 0.57; in test [10], 0.012. For the same compound, the z-score in [8] is 0.427 (inactive).
As to `C=C(CCCC)C(=O)CC[C@@H](OC(=O)c1ccccc1-c1ccccc1C(=O)O)c1cccc(OCCO)c1`, the composite z-score in test [1] was -0.208; in test [2], 0.996; in test [3], -0.129; in test [4] it was 0.166; in [5], -0.404; in test [6], 0.143. Further, the composite z-score in test [7] was 0.742; in test [9], -0.499; in test [10], -0.249. For the same compound, the z-score in test [8] is 0.238 (inactive).
For `C[C@]1(C(=O)NCCN2CCOCC2)c2ccccc2C(=O)N(Cc2ccc(OC(F)(F)F)cc2)[C@H]1c1ccc(CO)cc1`, the composite z-score is 0.0198 in [1]; 0.317 in test [2]; -0.146 in test [3]; -0.735 in test [4]; -0.375 in test [5]; 2.05 in test [6]. The composite z-score in test [7] is 1.02; in test [9] it was 0.045; in test [10], -0.236. In [8], the z-score is -2.39 (inactive).
For the compound `Cc1ccc(S[C@]2(C(=O)O)CC(=O)N(Cc3ccccc3Cl)[C@@H]2c2ccc(CO)cc2)cc1`, the composite z-score in [1] was 0.96; in test [2], -0.614; in test [3], -0.113; in test [4], 0.449; in [5] it was -0.72; in test [6] it was 0.103. Moreover, the composite z-score in test [7] is -0.408; in [9] it was -0.172; in test [10] it was -0.0994. Further, the z-score in test [8] is -0.917 (inactive).
Regarding `O=C1O[C@H](c2ccccc2)[C@H](c2ccccc2)N2[C@H]1[C@@H](C(=O)O)[C@]1(C(=O)Nc3ccccc31)[C@H]2c1ccc(O)cc1`, the composite z-score is 1.17 in [1]; -0.122 in test [2]; -0.113 in test [3]; 0.338 in test [4]; -0.844 in [5]; 1.85 in [6]. The composite z-score in test [7] is 0.771; in [9], -0.388; in [10], -0.24. In test [8], the z-score is 1.28 (inactive).
Consider `CC(C)C(O)C1C=CC2C(=O)N(C)C(=O)C2N1Nc1ccccc1` (stereo not given), for which the composite z-score in test [1] was 0.383; in test [2] it was 0.681; in test [3], 0.364; in test [4], 0.914; in [5] it was 1.69; in [6], 1.19. The composite z-score in test [7] turned out to be 1.37; in test [9], 1.35; in test [10] it was 0.67. In addition, in [8], the z-score is 2.73 (inactive).
In the case of `CCOC(=O)[C@@H]1[C@@H]2C(=O)N(CC)C(=O)[C@@H]2C[C@@H]1Sc1ccccc1`, the composite z-score was -0.528 in test [1]; 1.04 in test [2]; 0.0308 in test [3]; 0.712 in test [4]; 1.39 in test [5]; 0.354 in [6]. For the same compound, the composite z-score in test [7] was 1.33; in [9], 0.731; in [10] it was -0.226. The z-score in test [8] is -1.02 (inactive).
Consider `CC(C)N1CC=CC23O[C@@H]4C=CCOC(=O)[C@@H]4[C@H]2C(=O)N(C(C)CO)[C@@H]3C1=O` (stereo not given in full), for which the composite z-score is 0.377 in test [1]; -1.2 in test [2]; -0.071 in [3]; -0.536 in test [4]; -1.11 in test [5]; 2.17 in test [6]. Further, the figures for the composite z-score in test [7], in test [9] and in [10] were 0.9, -0.508 and -0.593, respectively. Moreover, the z-score in test [8] is 0.106 (inactive).
